# Compound activity as filed in PubChem.
# Only a selection was taken, and hits are over-represented in it overall.
# KDM5B inh – blocks human KDM5B histone demethylase activity; Q9UGL1; Potency, µM (doses to about 57.7 µM), most hits filed as inhibitors; KDM5B demethylase, FDH-coupled NADH fluorescence (FDH is formaldehyde dehydrogenase); 2.6% of 220,000 active; active means well fitted inhibition curve with a large enough effect; further: 0% is about no effect; nearly all actives have a fitted effect of over 70% in size
#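 Coupled FDH/NAD⁺ fluorescence readout. KDM5BΔAP 200 nM final; compound titration, 10 min RT preincubation; substrate mix 12.5 µM H3K4me3, 25 µM 2-OG, 50 µM Fe(II), 100 µM ascorbate, 0.25 mM NAD⁺, 0.25 U/mL FDH; ΔRFU over 30 min.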
# * marks the source's active call; other numbers are inactive results; i = inactive. Potency means the concentration at half of the fitted maximal effect.
SMILES,KDM5B inh
Cc1cn2nc(C(=O)N3CCN(C(=O)c4ccco4)CC3)cc2c(N2CCCC2)n1,31.6µM*
Cc1nn(C(=O)CCCC(=O)N2CCC(Cc3nncn3CC3CC3)CC2)c2ccccc12,i
Cn1cc2c3c(cccc31)CN(C(=O)C1CCC1)CC2,31.6µM*
CN1CCCCC12Cc1ccccc1CN(C(=O)CCCC(=O)O)C2 (stereo not given),i
CC(NC(=O)c1cccc(C#N)c1)C(=O)N1CCN(c2ccccn2)CC1 (stereo not given),25.1µM*
COc1cccc(-c2cc3c(ccn3CC3CCN(C)CC3)c(N3CCOCC3)n2)c1,i
Cc1ccc(-n2cc(CN3CCn4nc(C(O)c5nccn5C)cc4C3)cn2)cc1 (stereo not given),i
CNC(=O)N1CCC(C2CCN(S(=O)(=O)c3ccc(F)cc3)C2)CC1 (stereo not given),i
CC1=NS(=O)(=O)N(Cc2ccccc2)C=C1C(=O)OCc1noc(-c2cccc(Cl)c2)n1,i
COCCCNC(=O)C1CCN(c2nnc(-n3cccc3CNc3ccc(C)cc3)s2)CC1,i
COc1ccc(S(=O)(=O)N2CCc3nc4cc[nH]n4c(=O)c3C2)cc1Cl,25.1µM*
C=CCN(C)C(=O)[C@@H]1Cc2cn(Cc3cc(C)on3)c3cccc(c23)[C@H](CC(C)C)N1,i
Cc1ccc(C2NC(=O)N(CC(=O)Nc3cc(C)on3)C3=C2C(=O)OC3)cc1 (stereo not given),i
Cc1ccc2nc(CCCO)[nH]c2c1,i
CC(C)N1CCn2nc(C(=O)NCCc3ccc(Cl)cc3)cc2C1,i
Cc1nn2c(c1-c1ccccc1OCc1ccccc1)N(C(=O)C1CCOCC1)CCC2,i
CSc1ccc(CNC(=O)c2cc3c(=O)[nH]c(C)cn3n2)cc1,i
Cc1cccc(OCC(=O)Nc2ccccc2SCc2cc(=O)n3c(ncn3C(C)C)n2)c1C,i
CCOc1ccc(NC(=O)Cn2cc(C(=O)c3ccc(C)c(C)c3)c(=O)c3cc(F)ccc32)cc1,i
COc1ccc(CC(=O)NC2CCN(c3ccccc3)C2=O)c(Cl)c1 (stereo not given),i
CCOc1ccc(NS(=O)(=O)c2ccc3[nH]cc(C(=O)N4CCCC4)c(=O)c3c2)cc1,i
CCCc1nnc(C[C@@H]2C[C@@H](C(C)C)[C@H](CO)C=C2C)o1,i
Cc1ccccc1NC(=O)COC(=O)c1cc(=O)[nH]c2ccccc12,i
CC(NS(=O)(=O)Cc1ccc(F)cc1)c1cccnc1 (stereo not given),i
COc1cc(OC)cc(-n2c(=O)c3sccc3n(Cc3cc(=O)n4c(C)cccc4n3)c2=O)c1,i
SMILES,KDM5B inh
CCOc1ccc2c(c1)SC(CC(=O)Nc1ccc(OC)cc1)C(=O)N2 (stereo not given),i
Cc1ccc2c(c1)C1CN(C)CCC1N2Sc1ccccc1[N+](=O)[O-] (stereo not given),i
COc1cccc(CNC(=O)C2CCN(c3nnc(-n4c(C)ccc4C)s3)CC2)c1OC,i
Cc1nc2scc(CC(=O)NCc3ccco3)n2c(=O)c1-c1cc(C)n(-c2ccccc2F)n1,28.2µM*
O=C(Nc1cccnc1)c1ccc(F)c(S(=O)(=O)N2CCOCC2)c1,i
COCCOC1CCN(C(=O)CCc2nc3ccccc3s2)CC1,i
COc1cccc(CN2CCCCCCNC(=O)CC2)c1,i
COc1ccccc1N1CCN(C(=O)Cn2ncc3c([nH]c4ccccc43)c2=O)CC1,i
Cc1cc(C)cc(NC(=O)C2CC(=O)NC(=NCc3ccccc3)N2)c1 (stereo not given),i
Cc1ccc(C)c(NC(=S)N2CCN(S(C)(=O)=O)CC2)c1,i
C=CCN(C(=O)CC1COc2ccc(C(=O)N(C)C)cc2N1C)C(C)C (stereo not given),i
CCN(CC)C(=O)C1Cn2cccc2C(=O)N1C (stereo not given),i
COc1ccc(C(=O)N2CCN(c3cc(-c4ccc(F)cc4)[nH]n3)CC2)cc1,i
CC(=O)Nc1ccc(CC(=O)N2CCc3c(nc4cc(-c5ccccc5)[nH]n4c3=O)C2)cc1,22.4µM*
O=C(NCc1ccc(F)cc1)c1cnc2n[nH]c(-c3ccccc3)c2n1,i
CC(C)C(=O)N[C@H]1[C@H](O)[C@H](O)C[C@@H]1c1ccc(N2CCOCC2)nc1,39.8µM*
O=C(NCc1cccnc1)c1ccc2c(c1)N(Cc1ccccc1F)C(=O)c1ccccc1S2=O (stereo not given),i
CN1C[C@@H](NC(=O)c2ccc3c(c2)OCO3)C[C@H]1c1nc(-c2ccc(Cl)cc2)no1,31.6µM*
CCOC(=O)c1sc(NC(=O)Nc2ccccc2Br)nc1C,i
COc1ccc(NS(=O)(=O)c2cccc(C(=O)NNC(=O)c3cccn3C)c2)cc1,i
O=C(c1ccccc1Cl)N1CCc2c(nc3cc(-c4ccccc4)[nH]n3c2=O)C1,35.5µM*
O=C(O)Cn1ccc2cc(OCc3cccc(-c4ccc(F)cc4F)c3)cnc21,35.5µM*
Cc1nc(CCNC(=O)C2CCN(S(=O)(=O)c3cccc(C(F)(F)F)c3)CC2)cs1,i
CCC(C)NC/C=C/c1ccccc1 (stereo not given),i
Cn1cc2c3c(cccc31)CN(C(=O)Cc1ccccc1F)CC2,28.2µM*
SMILES,KDM5B inh
CC(=O)N1CCC(C(=O)NCC2CCN(c3cc(-c4ccc(Cl)cc4)[nH]n3)CC2)CC1,i
CN(C)C(=O)CN(C)c1ncnc2sc3c(c12)CCCC3,i
COc1ccc(-c2nnc3n2CCN(C(=O)c2ccccc2C)C3)cc1,i
COc1ccc(CNC(=O)c2cnc3c(c2)N(C(=O)CCc2ccccc2)CCC3)cc1OC,i
COC[C@@H]1CN(c2cnccn2)C[C@H]1C(=O)N1CCc2ccccc2C1,20µM*
COc1ccc(-c2cnc3n[nH]c(-c4ccc5c(c4)OCO5)c3n2)cc1,i
CC(C)c1noc(-c2ccn3c(CNC(=O)c4ccc(N(C)C)cc4)nnc3c2)n1,22.4µM*
Cc1ccc(-c2ccc3nnc(CNC(=O)C4CC4)n3n2)cc1,14.1µM*
Cc1ccc(-c2nc(-c3nnn4c3COC(c3ccc(Cl)cc3)C4)no2)cc1 (stereo not given),i
O=C(COC(=O)C1CC2CCCC(C1)C2=O)NC(=O)c1ccc(OC(F)F)cc1 (stereo not given),i
C(=Nc1ccc(N2CCOCC2)cc1)c1c[nH]c2ccccc12,i
CC(C)N1CC[C@@H]2[C@H]1C(=O)NC[C@H](CCC(=O)N1CCN(c3ccccc3)CC1)N2C,i
CC(=O)Nc1cccc(-c2ncc3c(n2)OCCN(c2ccccc2)C3=O)c1,i
O=C1CC2(CCN(Cc3ccc(C(F)(F)F)cc3)CC2)Oc2ccccc2N1c1ccccc1,i
O=C(COc1ccccc1F)Nc1nnc(S(=O)(=O)N2CCCCCC2)s1,i
CCOC(=O)CC(NC(=O)c1cc2ccccc2oc1=O)c1ccccc1Cl (stereo not given),i
O=C(N[C@H](c1ccccn1)C1CC(O)C1)c1cnc2ccccn2c1=O (stereo not given in full),25.1µM*
Cn1nccc1-c1ncc2c(n1)OCCN(Cc1ccccc1)C2=O,i
Cc1cc(C)c2c(n1)sc1c(=O)n(CC(=O)c3ccccc3)cnc12,i
Cc1nn(C)c(C)c1CC(=O)Nc1nc(-c2ccc(F)c(F)c2)cs1,i
O=C(CCNc1c(-c2ccc(F)cc2)nc2cnccn12)NC1CCCC1,28.2µM*
Cc1cc(NC(=O)Cn2c(=O)c(-c3noc(C)n3)c3n(c2=O)CCCCC3)no1,i
